Source: the supplement of paper PMC10849652
Targets with a hit are over-represented here; the source holds about 7,900 in all. About 0.6% of all pairs of compound and target were hits. Unmarked numbers belong to inactive results.

Key:
Assay in all cases: log2 fold change, soluble protein after heating vs DMSO (PISA); higher = thermal stabilisation; K562 cells, 10 uM, 30 min; active = over 0.2 and 3.5 SD of the protein, either way, in both replicates (recomputed)
saracatinib = compound: CN1CCN(CCOc2cc(OC3CCOCC3)c3c(Nc4c(Cl)ccc5c4OCO5)ncnc3c2)CC1 [saracatinib]
Summary of the method: (§1)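 For each measurement, 10 μM compound was applied for 30 min to K562 cells at 2×10^6 cells/mL. Aliquots were heated for 3 min across 48°C-58°C, pooled, and extracted in PBS with 0.5% NP-40 at 4°C; the supernatant after 21,000xg for 90 min was soluble protein. This was quantified by TMTpro 16plex LC-MS/MS with channel sums equalised, and thermal stability was reported relative to control samples from duplicates, on a log2 fold-change scale.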

sotrastaurin = compound: CN1CCN(c2nc(C3=C(c4c[nH]c5ccccc45)C(=O)NC3=O)c3ccccc3n2)CC1 [sotrastaurin]
Summary of the method: as §1

alvocidib = compound: CN1CC[C@H](c2c(O)cc(O)c3c(=O)cc(-c4ccccc4Cl)oc23)[C@H](O)C1 [alvocidib]
Summary of the method: as §1

Tubastatin A = compound: CN1CCc2c(c3ccccc3n2Cc2ccc(C(=O)NO)cc2)C1 [Tubastatin A]
Summary of the method: as §1

[1] = compound: CNC(=O)C1=CC=CC=C1NC2=NC(=NC=C2Cl)NC3=C(C=C(C=C3)N4CCOCC4)OC
Summary of the method: as §1

defactinib = compound: CNC(=O)c1ccc(Nc2ncc(C(F)(F)F)c(NCc3nccnc3N(C)S(C)(=O)=O)n2)cc1 [defactinib]
Summary of the method: as §1

rucaparib = compound: CNCc1ccc(-c2[nH]c3cc(F)cc4c3c2CCNC4=O)cc1 [rucaparib]
Summary of the method: as §1

[2] = compound: CNc1nc(-c2ccc3c(N)n[nH]c3c2)cc(N2C[C@@H](C(=O)NC3CCCCC3)CC[C@H]2C)n1
Summary of the method: as §1

encorafenib = compound: COC(=O)N[C@@H](C)CNc1nccc(-c2cn(C(C)C)nc2-c2cc(Cl)cc(NS(C)(=O)=O)c2F)n1 [encorafenib]
Summary of the method: as §1

[3] = compound: COC(=O)[C@H](CCSC)NC(=O)C1=C(C=C(C=C1)NC[C@H](CS)N)C2=CC=CC=C2
Summary of the method: as §1

[4] = compound: COC1=CC=C(C=C1)CN2C=CC3=C2C=C(C=C3)C(=O)NO
Summary of the method: as §1

filanesib = compound: CON(C)C(=O)N1N=C(c2cc(F)ccc2F)S[C@@]1(CCCN)c1ccccc1 [filanesib]
Summary of the method: as §1

zotarolimus = compound: CO[C@H]1C[C@@H]2CC[C@@H](C)[C@@](O)(O2)C(=O)C(=O)N2CCCC[C@H]2C(=O)O[C@H]([C@H](C)C[C@@H]2CC[C@H](n3cnnn3)[C@H](OC)C2)CC(=O)[C@H](C)/C=C(\C)[C@@H](O)[C@@H](OC)C(=O)[C@H](C)C[C@H](C)/C=C/C=C/C=C/1C [zotarolimus]
Summary of the method: as §1

idasanutlin = compound: COc1cc(C(=O)O)ccc1NC(=O)[C@@H]1N[C@@H](CC(C)(C)C)[C@](C#N)(c2ccc(Cl)cc2F)[C@H]1c1cccc(Cl)c1F [idasanutlin]
Summary of the method: as §1

alisertib = compound: COc1cc(Nc2ncc3c(n2)-c2ccc(Cl)cc2C(c2c(F)cccc2OC)=NC3)ccc1C(=O)O [alisertib]
Summary of the method: as §1

[5] = compound: COc1cc2nc(-c3cc(F)ccc3O)nc(N[C@@H]3CNC[C@H]3C(C)(C)O)c2cc1OC
Summary of the method: as §1

gefitinib = compound: COc1cc2ncnc(Nc3ccc(F)c(Cl)c3)c2cc1OCCCN1CCOCC1 [gefitinib]
Summary of the method: as §1

[6] = compound: COc1cccc2cc(-c3nc([C@H]4CC[C@H](C(=O)O)CC4)n4ncnc(N)c34)[nH]c12
Summary of the method: as §1

lapatinib = compound: CS(=O)(=O)CCNCc1ccc(-c2ccc3ncnc(Nc4ccc(OCc5cccc(F)c5)c(Cl)c4)c3c2)o1 [lapatinib]
Summary of the method: as §1

pictilisib = compound: CS(=O)(=O)N1CCN(Cc2cc3nc(-c4cccc5[nH]ncc45)nc(N4CCOCC4)c3s2)CC1 [pictilisib]
Summary of the method: as §1

Sequence of UniProt Q9H2M9 (Q9H2M9 whole entry, looked up): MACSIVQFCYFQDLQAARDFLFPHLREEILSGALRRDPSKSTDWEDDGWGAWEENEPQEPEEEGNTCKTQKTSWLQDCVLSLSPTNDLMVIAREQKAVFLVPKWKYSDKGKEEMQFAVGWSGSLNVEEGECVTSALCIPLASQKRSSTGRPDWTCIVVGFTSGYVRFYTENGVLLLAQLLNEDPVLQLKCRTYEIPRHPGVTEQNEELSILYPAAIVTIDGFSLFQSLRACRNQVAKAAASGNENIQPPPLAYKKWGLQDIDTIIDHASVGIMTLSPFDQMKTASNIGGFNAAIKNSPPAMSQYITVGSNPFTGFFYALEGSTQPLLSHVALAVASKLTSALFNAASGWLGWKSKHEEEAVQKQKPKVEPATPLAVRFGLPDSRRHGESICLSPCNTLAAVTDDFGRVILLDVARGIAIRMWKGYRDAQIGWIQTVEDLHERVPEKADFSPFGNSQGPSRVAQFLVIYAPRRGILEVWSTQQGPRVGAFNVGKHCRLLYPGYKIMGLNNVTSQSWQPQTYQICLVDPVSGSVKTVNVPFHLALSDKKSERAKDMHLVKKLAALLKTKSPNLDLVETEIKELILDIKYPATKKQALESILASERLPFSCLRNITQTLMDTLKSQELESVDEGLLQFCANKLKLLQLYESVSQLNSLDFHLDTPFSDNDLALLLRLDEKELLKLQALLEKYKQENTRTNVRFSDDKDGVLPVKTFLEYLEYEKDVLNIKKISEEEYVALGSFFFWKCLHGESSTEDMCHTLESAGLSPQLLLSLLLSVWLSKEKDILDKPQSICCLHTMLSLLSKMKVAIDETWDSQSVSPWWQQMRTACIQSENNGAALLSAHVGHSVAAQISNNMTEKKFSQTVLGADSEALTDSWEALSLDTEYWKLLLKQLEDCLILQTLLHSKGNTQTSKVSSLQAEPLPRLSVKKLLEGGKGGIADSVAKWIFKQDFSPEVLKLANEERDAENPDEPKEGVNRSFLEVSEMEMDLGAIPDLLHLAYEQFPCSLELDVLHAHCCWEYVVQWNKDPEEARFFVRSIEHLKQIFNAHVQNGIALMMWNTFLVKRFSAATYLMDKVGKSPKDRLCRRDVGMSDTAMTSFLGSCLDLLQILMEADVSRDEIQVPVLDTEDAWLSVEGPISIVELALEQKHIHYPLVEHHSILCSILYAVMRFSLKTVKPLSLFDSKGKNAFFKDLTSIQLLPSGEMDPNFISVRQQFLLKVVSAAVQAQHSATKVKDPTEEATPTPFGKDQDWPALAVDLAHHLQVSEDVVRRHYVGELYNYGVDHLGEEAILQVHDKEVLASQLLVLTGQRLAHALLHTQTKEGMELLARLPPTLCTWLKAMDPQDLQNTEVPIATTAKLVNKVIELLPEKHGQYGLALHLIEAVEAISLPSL
Sequence of UniProt P27694 (P27694 whole entry, looked up): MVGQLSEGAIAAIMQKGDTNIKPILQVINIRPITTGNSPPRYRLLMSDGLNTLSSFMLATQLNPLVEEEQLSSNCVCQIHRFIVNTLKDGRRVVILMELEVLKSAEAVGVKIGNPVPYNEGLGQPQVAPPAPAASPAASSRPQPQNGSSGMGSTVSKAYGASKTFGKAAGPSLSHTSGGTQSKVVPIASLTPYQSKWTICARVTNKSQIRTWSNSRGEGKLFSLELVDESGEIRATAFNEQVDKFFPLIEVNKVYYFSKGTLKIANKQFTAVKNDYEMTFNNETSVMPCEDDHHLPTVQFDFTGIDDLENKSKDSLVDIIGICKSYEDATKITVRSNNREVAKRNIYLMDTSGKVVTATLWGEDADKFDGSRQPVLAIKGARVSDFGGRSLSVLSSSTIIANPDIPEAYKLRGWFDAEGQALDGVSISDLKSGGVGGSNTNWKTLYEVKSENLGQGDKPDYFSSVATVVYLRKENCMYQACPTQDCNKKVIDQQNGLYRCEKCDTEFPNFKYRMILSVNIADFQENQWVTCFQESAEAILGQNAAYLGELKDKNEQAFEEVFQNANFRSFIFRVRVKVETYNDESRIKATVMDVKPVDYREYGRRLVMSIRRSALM
Sequence of UniProt Q9P2N5 (Q9P2N5 whole entry, looked up): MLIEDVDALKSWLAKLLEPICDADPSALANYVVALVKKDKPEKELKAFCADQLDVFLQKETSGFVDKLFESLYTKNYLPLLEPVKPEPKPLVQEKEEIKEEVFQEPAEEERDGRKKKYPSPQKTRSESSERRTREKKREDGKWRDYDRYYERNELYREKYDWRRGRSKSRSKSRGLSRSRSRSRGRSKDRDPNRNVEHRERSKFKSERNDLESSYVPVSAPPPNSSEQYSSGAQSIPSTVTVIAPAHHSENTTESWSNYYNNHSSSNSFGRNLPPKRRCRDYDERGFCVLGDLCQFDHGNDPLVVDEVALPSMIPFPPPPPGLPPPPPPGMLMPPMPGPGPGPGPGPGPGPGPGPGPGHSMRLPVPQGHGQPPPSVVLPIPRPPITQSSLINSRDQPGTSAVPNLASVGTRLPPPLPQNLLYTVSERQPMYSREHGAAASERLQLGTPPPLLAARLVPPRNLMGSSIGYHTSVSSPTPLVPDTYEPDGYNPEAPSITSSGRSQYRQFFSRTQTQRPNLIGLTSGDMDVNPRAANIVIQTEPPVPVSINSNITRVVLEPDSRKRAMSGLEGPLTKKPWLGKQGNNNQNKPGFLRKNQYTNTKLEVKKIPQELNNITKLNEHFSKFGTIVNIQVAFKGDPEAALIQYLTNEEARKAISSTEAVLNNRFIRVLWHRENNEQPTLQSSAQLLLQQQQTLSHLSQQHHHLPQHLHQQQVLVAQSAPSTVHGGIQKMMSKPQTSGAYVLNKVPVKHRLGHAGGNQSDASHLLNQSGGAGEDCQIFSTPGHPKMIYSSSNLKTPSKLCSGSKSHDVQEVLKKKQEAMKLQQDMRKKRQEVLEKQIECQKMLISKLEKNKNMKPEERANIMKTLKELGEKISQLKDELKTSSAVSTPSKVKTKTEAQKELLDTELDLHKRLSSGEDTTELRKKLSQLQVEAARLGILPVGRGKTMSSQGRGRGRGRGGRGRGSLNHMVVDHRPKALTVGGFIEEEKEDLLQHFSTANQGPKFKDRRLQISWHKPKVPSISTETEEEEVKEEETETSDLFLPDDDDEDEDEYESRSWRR
Sequence of UniProt Q5T8P6 (Q5T8P6 whole entry, looked up): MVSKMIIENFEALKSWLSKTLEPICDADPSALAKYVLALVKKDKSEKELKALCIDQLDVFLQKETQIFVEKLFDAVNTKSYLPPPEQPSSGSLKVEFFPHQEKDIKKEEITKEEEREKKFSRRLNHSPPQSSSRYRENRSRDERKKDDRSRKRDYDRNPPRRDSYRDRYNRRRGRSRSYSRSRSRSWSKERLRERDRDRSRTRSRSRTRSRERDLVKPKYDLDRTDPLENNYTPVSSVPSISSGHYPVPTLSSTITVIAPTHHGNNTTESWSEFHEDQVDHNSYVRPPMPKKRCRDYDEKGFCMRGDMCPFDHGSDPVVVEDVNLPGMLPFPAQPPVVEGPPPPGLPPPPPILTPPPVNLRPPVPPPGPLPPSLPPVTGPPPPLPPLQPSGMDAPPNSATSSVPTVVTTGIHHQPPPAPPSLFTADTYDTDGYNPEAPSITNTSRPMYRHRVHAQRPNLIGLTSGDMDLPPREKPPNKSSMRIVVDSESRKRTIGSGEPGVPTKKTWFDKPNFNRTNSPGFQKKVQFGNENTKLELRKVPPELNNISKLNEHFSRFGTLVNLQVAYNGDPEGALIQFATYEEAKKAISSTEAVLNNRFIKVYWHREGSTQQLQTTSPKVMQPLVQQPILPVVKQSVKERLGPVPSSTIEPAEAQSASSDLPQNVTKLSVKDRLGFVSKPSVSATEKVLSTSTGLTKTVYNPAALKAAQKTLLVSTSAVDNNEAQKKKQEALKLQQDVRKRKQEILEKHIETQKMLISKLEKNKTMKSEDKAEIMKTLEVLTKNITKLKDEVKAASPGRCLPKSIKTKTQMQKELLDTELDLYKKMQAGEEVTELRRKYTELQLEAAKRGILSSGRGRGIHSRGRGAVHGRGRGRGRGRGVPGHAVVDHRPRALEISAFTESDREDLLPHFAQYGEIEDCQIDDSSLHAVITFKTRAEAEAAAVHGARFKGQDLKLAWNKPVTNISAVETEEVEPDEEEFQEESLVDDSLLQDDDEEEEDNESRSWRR
Sequence of UniProt Q86TU7 (Q86TU7 whole entry, looked up): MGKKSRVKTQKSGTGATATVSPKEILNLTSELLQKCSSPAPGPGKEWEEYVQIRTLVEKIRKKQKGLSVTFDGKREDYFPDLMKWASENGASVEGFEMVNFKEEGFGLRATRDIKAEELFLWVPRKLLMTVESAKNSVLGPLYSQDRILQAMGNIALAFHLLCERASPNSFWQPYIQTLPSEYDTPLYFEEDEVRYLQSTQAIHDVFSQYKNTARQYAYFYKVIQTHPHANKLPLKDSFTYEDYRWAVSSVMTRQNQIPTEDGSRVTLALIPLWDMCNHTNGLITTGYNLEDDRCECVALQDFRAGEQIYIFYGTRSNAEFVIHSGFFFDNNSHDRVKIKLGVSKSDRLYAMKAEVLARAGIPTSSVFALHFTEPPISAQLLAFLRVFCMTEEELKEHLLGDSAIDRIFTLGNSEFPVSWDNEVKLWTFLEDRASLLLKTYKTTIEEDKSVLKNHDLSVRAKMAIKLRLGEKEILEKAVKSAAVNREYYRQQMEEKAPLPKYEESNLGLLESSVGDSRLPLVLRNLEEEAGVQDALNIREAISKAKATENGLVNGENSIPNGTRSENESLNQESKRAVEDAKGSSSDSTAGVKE
Sequence of UniProt Q96IZ7 (Q96IZ7 whole entry, looked up): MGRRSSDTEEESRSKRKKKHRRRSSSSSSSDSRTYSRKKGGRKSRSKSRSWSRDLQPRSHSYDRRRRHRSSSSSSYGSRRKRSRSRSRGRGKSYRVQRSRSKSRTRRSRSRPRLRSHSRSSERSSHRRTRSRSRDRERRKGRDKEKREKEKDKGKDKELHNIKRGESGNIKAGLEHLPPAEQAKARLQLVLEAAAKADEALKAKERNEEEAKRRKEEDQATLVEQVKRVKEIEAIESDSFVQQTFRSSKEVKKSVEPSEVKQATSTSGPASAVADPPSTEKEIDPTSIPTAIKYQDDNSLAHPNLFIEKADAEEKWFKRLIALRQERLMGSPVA

Target | log2 fold change (saracatinib) | log2 fold change (sotrastaurin) | log2 fold change (alvocidib) | log2 fold change (Tubastatin A) | log2 fold change [1] | log2 fold change (defactinib) | log2 fold change (rucaparib) | log2 fold change [2] | log2 fold change (encorafenib) | log2 fold change [3] | log2 fold change [4] | log2 fold change (filanesib) | log2 fold change (zotarolimus) | log2 fold change (idasanutlin) | log2 fold change (alisertib) | log2 fold change [5] | log2 fold change (gefitinib) | log2 fold change [6] | log2 fold change (lapatinib) | log2 fold change (pictilisib)
SETD3 (UniProt Q86TU7) | 0.008 | 0.012 | -0.071 | -0.056 | 0.014 | -0.004 | 0.022 | 0.032 | -0.009 | 0 | -0.254 (active) | -0.132 | 0.009 | -0.086 | -0.022 | 0.052 | 0.017 | 0.048 | -0.013 | 0.03
RBM27 (UniProt Q9P2N5) | 0.04 | -0.039 | -0.141 | 0.013 | -0.297 (active) | -0.303 (active) | -0.015 | 0.033 | -0.011 | -0.042 | -0.025 | 0.094 | 0.027 | 0.075 | 0.02 | -0.058 | 0.057 | 0.018 | 0.051 | -0.08
RPA1 (UniProt P27694) | -0.007 | -0.016 | -0.031 | 0.039 | 0.012 | -0.076 | 0.027 | -0.01 | 0.076 | -0.021 | 0.053 | -0.006 | 0.018 | -0.042 | 0.027 | 0.049 | -0.001 | -0.133 | 0.006 | -0.088
RAB3GAP2 (UniProt Q9H2M9) | -0.111 | -0.195 | -0.013 | 0.058 | 0.017 | -0.064 | 0.205 | 0.039 | 0.189 | -0.089 | 0 | 0.049 | 0.101 | 0.01 | -0.056 | 0.009 | 0.017 | -0.103 | 0.038 | -0.027
RSRC1 (UniProt Q96IZ7) | 0.04 | 0.042 | -0.027 | 0.018 | -0.215 (active) | -0.018 | -0.04 | -0.004 | 0.023 | 0.052 | 0.136 | -0.003 | 0.033 | -0.004 | -0.084 | -0.024 | 0.024 | 0.001 | 0.041 | 0.101
RNASET2 (UniProt O00584) | 0.009 | 0.01 | 0.077 | 0.003 | -0.031 | -0.004 | -0.163 | -0.067 | 0.015 | -0.002 | 0.012 | -0.155 | -0.013 | -0.021 | -0.046 | -0.097 | -0.081 | 0.035 | -0.028 | 0.024
RBM26 isoform 2 (UniProt Q5T8P6) | -0.01 | -0.193 | -0.226 | 0.094 | -0.074 | -0.489 (active) | -0.039 | 0.025 | 0.03 | -0.032 | 0.086 | -0.071 | 0.03 | -0.025 | 0.093 | -0.045 | 0.064 | 0.009 | 0.034 | 0.059
